This note sets out measurements from the OligoGym collection.
Also: reference of the scale not given here.

The target of one experiment is PRUNE. The experiment is described as follows: pooled miR-30 sensor sort-seq; sequence = guide strand. Particulars: shRNA.
TAATAGTATAACAAAATGCAAA came in with a sensor-assay potency score (higher = more potent) of -1.31.

Sequence TTACCTTCCACATAGCTACAGA registered a sensor-assay potency score (higher = more potent) of -0.331.

On to TTGTCTATAGATAGTCTTCTGG, for which the sensor-assay potency score (higher = more potent) was -0.685.

For the sequence TTAAATAATAAAATGTGTCTGA, the sensor-assay potency score (higher = more potent) was -0.11.

TTTCTTTCGAGAGACCTGGGTG gave a sensor-assay potency score (higher = more potent) of -0.0186.

The sequence TGTCTATAGATAGTCTTCTGGT showed a sensor-assay potency score (higher = more potent) of -0.567.

The target of a further experiment is PSD4. The experiment is described as above. The conditions noted are these: shRNA.
TTACCTCTCTATCCTCTCCAGT gave a sensor-assay potency score (higher = more potent) of -0.76.

The sequence TTAAGCAGCATGATTGCACATG registered a sensor-assay potency score (higher = more potent) of -0.729.

TGCACGTAGGTCTCGTAGCGGG registered a sensor-assay potency score (higher = more potent) of -1.25.

The sequence TAGCTAGCTTGTCTCCAGCTGG yielded a sensor-assay potency score (higher = more potent) of -0.572.

In the case of TTGCGCTTCACCTTGGCCGTGG, the sensor-assay potency score (higher = more potent) stood at 0.0843.

On to TCTTCTTGCCGTCTGCATCTTG, for which the sensor-assay potency score (higher = more potent) was -0.456.

TAAGGTGTGGAACATCTTCCAG returned a sensor-assay potency score (higher = more potent) of -1.04.

In the case of TTTCCCTTGGGCACTCTCCTGG, the sensor-assay potency score (higher = more potent) was -0.299.

TCACTCTTTACTTCCTCGCCTG had a sensor-assay potency score (higher = more potent) of -0.455.

In turn, TTTTCTTCAAGGAACTTGGCTG showed a sensor-assay potency score (higher = more potent) of -0.084.

For the sequence AAGGTGTGGAACATCTTCCAGC, the sensor-assay potency score (higher = more potent) is -0.755.

Another experiment deals with PSG2. The description is as above. The conditions noted are these: shRNA.
On to TAGAGGTTATCTCCTGAACGGT, for which the sensor-assay potency score (higher = more potent) is -0.865.

Turning to TTTCGGACAGCTGAAACCTATG, the sensor-assay potency score (higher = more potent) is -1.61.

In the case of TTAAAAGTGATGCTGTGACCAG, the sensor-assay potency score (higher = more potent) is -0.575.

TTGACTGTCAACGATGTGGAGC had a sensor-assay potency score (higher = more potent) of -0.475.

TTCTTGTAGAAGCAGAGACTTT gave a sensor-assay potency score (higher = more potent) of -1.51.

Sequence TAGAAGCAGAGACTTTGACTGT yielded a sensor-assay potency score (higher = more potent) of -0.247.

With TAAAAGTGATGCTGTGACCAGG, the sensor-assay potency score (higher = more potent) was -0.171.

The sequence TTTCTCGTCCACTATATGCAGG displayed a sensor-assay potency score (higher = more potent) of -0.849.

The sequence ACAAGTAGAGGTTATCTCCTGA gave a sensor-assay potency score (higher = more potent) of 0.66.

In the case of AAACCTATGAGTCATAGGGAGG, the sensor-assay potency score (higher = more potent) was -1.86.

The target in another experiment is PSIP1. The description is as above. Particulars: shRNA.
Sequence TTGAAAATATGCTACAACCATG yielded a sensor-assay potency score (higher = more potent) of -1.01.

On to TTAGTCACATCCTCATTGCTGG, for which the sensor-assay potency score (higher = more potent) is 0.128.

The sequence TTATACAACATTGTAGACTTTT gave a sensor-assay potency score (higher = more potent) of -0.451.

In turn, TATCTATCTCCCATAAACCTTC displayed a sensor-assay potency score (higher = more potent) of -0.586.

TTAATCTCAGCATGTATCCTTT yielded a sensor-assay potency score (higher = more potent) of 0.197.

As to TTCAACATCAAACCTATGCTTA, the sensor-assay potency score (higher = more potent) stood at 0.354.

With TTGACTTGAAAATTTCACTTTT, the sensor-assay potency score (higher = more potent) is -0.471.

For the sequence TTCATGGTCGGTATCTTCCTTT, the sensor-assay potency score (higher = more potent) was -0.126.

Sequence TTGATTGTTTAGTTGCTGCCTG gave a sensor-assay potency score (higher = more potent) of 0.524.

In turn, TTAGTTACTAGTGCCTGCCTAT gave a sensor-assay potency score (higher = more potent) of 0.32.

TTAAGTTTTAGTGACTTCCTAA displayed a sensor-assay potency score (higher = more potent) of -0.13.
